Compound activity: PubChem BioAssay, several laboratories
In the library only some 22% were active in any assay of this set; here they are far more common.
CYP2C19 inhib = blockers of cytochrome P450 2C19 activity – biochemical, luminescence, ADME assay, primary screen; P33261; CYP2C19 Supersomes, luciferin-H EGE luminescence, 30 min; inhibition, % at 5 µM; hit rate 21% among 96,000;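 active = CYP2C19 inhibition above a set limit at 5 µM in the primary screen, cut at about 50% in these data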;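 also: plate controls were negative control wells for no effect and 2.5 mM tranylcypromine positive control for full effect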
Measles CPE = compounds protecting cells from measles virus cytopathic effect, primary screen, measles RdRp inhibitor project, single point, MLSMR library, absorbance; hit rate 1.5% among 140,000; Measles virus-infected cells, CPE protection; AID 841, 2007; protection (pct of control), % at 4 µM; in the data active = protection mostly above about 24%, no sharp cut-off; inactive = mostly below about 26%
CYP2C9 inhib = blockers of cytochrome P450 2C9 activity – biochemical, luminescence, ADME assay, primary screen | CYP2C9 Supersomes, luciferin-H conversion | hit rate 20% among 96,000 | P11712 | AID 777, 2007 | inhibition, % at 5 µM;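 active = blocking of liver enzyme CYP2C9 beyond about 50% at 5 µM, limit read from the data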
Target sequence (P11712 whole entry, looked up): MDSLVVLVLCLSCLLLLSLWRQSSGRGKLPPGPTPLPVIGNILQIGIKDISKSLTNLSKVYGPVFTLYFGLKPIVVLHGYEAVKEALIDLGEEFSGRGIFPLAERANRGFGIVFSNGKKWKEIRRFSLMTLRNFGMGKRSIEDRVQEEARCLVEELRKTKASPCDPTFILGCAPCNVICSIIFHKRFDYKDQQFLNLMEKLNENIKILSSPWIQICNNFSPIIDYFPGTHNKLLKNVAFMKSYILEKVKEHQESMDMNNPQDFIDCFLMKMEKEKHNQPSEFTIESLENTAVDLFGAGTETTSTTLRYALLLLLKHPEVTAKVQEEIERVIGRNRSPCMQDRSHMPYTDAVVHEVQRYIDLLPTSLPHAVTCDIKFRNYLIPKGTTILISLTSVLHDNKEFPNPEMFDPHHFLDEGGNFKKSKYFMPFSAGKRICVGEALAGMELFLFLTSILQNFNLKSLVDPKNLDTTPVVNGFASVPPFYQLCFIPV
CYP2C19 act = human CYP2C19 activators, primary screen, biochemical, luminescence. activation factor at 5 µM. 96,000 tested, under 10 active. recombinant CYP2C19, luciferin-H EGE luminescence; stronger effect = higher value; 0 = fully inhibited enzyme, 1 = untreated enzyme. Cytochrome P450 2C19 (Homo sapiens), P33261;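 active = activation factor of at least 2 at 5 µM in the primary screen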;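 also: 0 = wells with 2.5 mM tranylcypromine and 1 = vehicle-only wells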
CYP2C9 act = human CYP2C9 activators, primary screen, biochemical, luminescence. Cytochrome P450 2C9 (Homo sapiens), P11712. recombinant CYP2C9, luciferin-H conversion; stronger effect = higher value; factor 1 = untreated enzyme, 0 = blocked. activation factor at 5 µM. hit rate 1.4% among 96,000. AID 1024, 2008;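 active = activation factor of 2 or more for CYP2C9 at a 5 µM dose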;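 also: 0 = sulfaphenazole-blocked wells and 1 = vehicle-only wells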
Active calls of the source: *; . = not tested or not shown.

SMILES	CYP2C19 inhib	Measles CPE	CYP2C9 inhib	CYP2C19 act	CYP2C9 act
CS(=O)(=O)c1cc([N+](=O)[O-])c(Sc2nc3ccccc3[nH]2)c([N+](=O)[O-])c1	69*	1	12	0.3	0.9
c1coc(CN=C2NC(=NCc3ccco3)c3ccccc32)c1	55*	9	40	0.4	0.6
CCOC(=O)CC1=C(C(=O)OCC)C(c2ccc(C)o2)C(C#N)=C(N)O1 (configuration not stated)	94*	10	31	0.1	0.7
Cc1ccc(C(=O)NCCCn2ccnc2)cc1[N+](=O)[O-]	74*	1	82*	0.3	0.2
COc1nnc(-c2ccc(N3CCOCC3)c(NC(C)=O)c2)c2ccccc12	-1	14	36	1	0.6
COc1ccc(OC)c(Nc2nc(-c3cccs3)cs2)c1	2	3	12	1	0.9
O=S(=O)(Nc1ccc2c(c1)OCCO2)c1cccs1	28	9	23	0.7	0.8
CC(NC(=O)Cc1ccc(-c2ccccc2)cc1)c1ccccc1 (configuration not stated)	22	16	34	0.8	0.7
CCOC(=O)N1CCN(S(=O)(=O)c2ccc(C(=O)Nc3nc4ccccc4s3)cc2)CC1	2	19	45	1	0.6
Cc1nc(C(=O)Nc2cccc(Cl)c2Cl)nn1-c1cc(OC(C)C)c(Cl)cc1Cl	-6	17	82*	1.1	0.2
O=C(NCCCn1ccnc1)c1cccnc1	.	17	.	.	.
CCCCCC[n+]1c(-c2ccccc2)csc1Nc1ccccc1	.	11	.	.	.
Cc1nc(NC(=O)c2ccccc2)sc1-c1csc(Nc2ccc(F)cc2)n1	78*	4	-87	0.2	1.9
COc1cccc(-c2cc(C(=O)NCc3ccc(Cl)cc3)no2)c1	25	19	42	0.7	0.6
COc1ccc(C(O)CNc2ccc(C)cc2)cc1 (configuration not stated)	92*	30	16	0.1	0.8
O=C(c1ccc(COc2c(F)c(F)c(F)c(F)c2F)o1)N1CCN(Cc2ccc3c(c2)OCO3)CC1	.	15	.	.	.
COC(=O)Cc1ccc(NC(=S)N2CCN(c3ccc(OC)cc3)CC2)cc1	.	34*	.	.	.
CC(C)OC(=O)Cn1cnc2ccc(Br)cc2c1=O	68*	5	38	0.3	0.6
N#Cc1nc(COc2ccccc2)oc1N1CCN(c2cccc(Cl)c2)CC1	38	9	80*	0.6	0.2
O=C(COC(=O)C12CC3CC(CC(C3)C1)C2)Nc1ncc(Cl)cc1Cl	79*	22	17	0.2	0.8
Cc1ccnc(N2C(=O)C3C4CC(C(Br)C4Br)C3C2=O)c1 (configuration not stated)	6	3	-4	0.9	1
COc1nc(NC23CC4CC(CC(C4)C2)C3)nc(OC)n1	4	11	15	1	0.8
COc1ccc(C(c2nnnn2CC2CCCO2)N2CCN(c3ccc(F)cc3)CC2)cc1 (configuration not stated)	48	6	78*	0.5	0.2
CC1(C)C(N(O)C(=O)Nc2ccccc2)N(c2cccc(Cl)c2)C(=O)N1O (configuration not stated)	12	12	73*	0.9	0.3
O=C(CN1CCN(c2ccccc2)CC1)N1CCN(c2ccccc2)CC1	26	12	38	0.7	0.6
SMILES	CYP2C19 inhib	Measles CPE	CYP2C9 inhib	CYP2C19 act	CYP2C9 act
CN1c2ccccc2Oc2c(c(=O)n(C)c(=O)n2C)C1c1cccc([N+](=O)[O-])c1 (configuration not stated)	23	18	54*	0.8	0.5
Cc1cc(C)n(-c2nc3sc4c(c3c(=O)[nH]2)CCCC4)n1	8	6	8	0.9	0.9
CCCn1c(N)c(C(=O)CSc2nnc(-c3ccco3)n2Cc2ccccc2)c(=O)[nH]c1=O	.	39	.	.	.
CSc1ccc(CNc2ccc(Cl)cc2)cc1	96*	25	3	0	1
c1cnc(SCCOc2cccc3ccccc23)nc1	57*	6	-47	0.4	1.5
COc1ccccc1/C=C/C(=C1/C(=O)N(c2ccccc2)N=C1C)c1ccc(C)cc1	.	19	.	.	.
CN(Cc1ccccc1)C(=O)c1ccc2c(c1)OCCO2	84*	2	-4	0.2	1
CC1CCCN(C(=O)Cn2c(-c3nonc3N)nc3ccccc32)C1 (configuration not stated)	36	16	22	0.6	0.8
O=c1c2c3nc4ccccc4nc3n(Cc3ccccc3)c2ncn1Cc1ccco1	14	1	61*	0.9	0.4
CC(/C=N/N1CCN(c2ccc(C)cc2)CC1)=C\c1ccccc1	.	15	.	.	.
Cc1ccc(C)c(S(=O)(=O)N2C(=S)NC(=O)C2C(C)C)c1 (configuration not stated)	56*	5	95*	0.4	0
COc1ccc(CN(C)C2CCCCC2)cc1	64*	3	-29	0.4	1.3
COc1cc(/C=C2/SC(=O)N(Cc3ccccc3)C2=O)ccc1OCc1ccncc1	80*	1	82*	0.2	0.2
Cc1ccc(NS(=O)(=O)c2ccc(C3CCCCC3)cc2)cc1	.	6	.	.	.
Cc1cc(NC(=O)C2C3C(=O)N(Cc4ccc(Cl)cc4)C(C(=O)NC4CCCCC4)C34C=CC2(C)O4)no1 (configuration not stated)	2	9	-24	1	1.2
O=C(Nc1cnn(Cc2c(Cl)cccc2Cl)c1)C(c1ccccc1)c1ccccc1	15	6	87*	0.8	0.1
CCS(=O)(=O)Nc1ccc(Cc2ccncc2)cc1	93*	29	95*	0.1	0.1
COCCNc1oc(-c2ccc(F)cc2)nc1C#N	30	9	30	0.7	0.7
O=S(=O)(N/N=C\c1c(F)cccc1Cl)c1ccc(Cl)cc1	81*	3	64*	0.2	0.4
CCCCNS(=O)(=O)/C=C/c1ccccc1	.	2	.	.	.
O=C(CCSc1ccc(Cl)cc1)N1CCOCC1	.	18	.	.	.
COc1ccccc1N(CC(=O)NCc1ccccn1)S(C)(=O)=O	5	11	0	0.9	1
CCOC(=O)c1ccc(NC(=S)N(CCCN2CCCC2)Cc2ccco2)cc1	.	14	.	.	.
Cc1ccccc1C(=O)Nc1nnc(-c2ccc(C(C)(C)C)cc2)s1	.	15	.	.	.
